According to PubChem BioAssay AID995 (National Center for Advancing Translational Sciences (NCATS), 2007):
Out of some 72,000 compounds screened, about 710 (0.99%) were called active. Where a call stands in place of a potency, no number is given. Not shown: some 7% with an inconclusive outcome. The full list was thinned out, with actives kept by preference. Unmarked numbers belong to inactive results. The call rests on the fitted dose curve; in most records, active means well fitted inhibition curve with a large enough effect; inconclusive means small, poorly fitted or top-dose-only effect; inactive means no such curve, though single readings can be large or run the other way.

Test: qHTS Assay for Inhibitors of the ERK Signaling Pathway using a Homogeneous Screening Assay; further: nearly all actives have a fitted effect of over 55% in size
Settings: HEK293-V1b, vasopressin-stimulated pERK AlphaScreen; series mostly up to 57.5 µM
From the text: qHTS Assay for Inhibitors of the ERK Signaling Pathway using a Homogeneous Screening Assay; further: nearly all actives have a fitted effect of over 55% in size
NIH Chemical Genomics Center [NCGC]
NIH Molecular Libraries Screening Centers Network [MLSCN]
Assay Submitter (PI): Dr. Wei Zheng, NCGC/NIH
The Ras/extracellular-signal-regulated kinase (ERK) mitogen activated protein (MAP) kinase signaling pathway (ERK1/2 cascade) plays is a key role in transmitting signals from the cell surface to the nucleus (Nishida and Gotoh 1993; Chang and Karin, 2001). The cascade is initiated by the small G-protein Ras, which recruits Raf […], where activation occurs. Alternatively, this pathway can be activated by elevating intracellular cAMP.
Activation of the ERK pathway is essential in increased cell division and cell survival. Sustained and constitutive activation of the ERK pathway, however, has been linked to uncontrolled cell proliferation, increased cell survival, and tumor progression. Thus, the ERK has been as an attractive target for cancer chemotherapy in the past few years (Sebolt-Leopold and Herrera, 2004). Given its physiological and pathological importance, assessment of ERK phosphorylation has been broadly performed in both basic research and drug discovery. Most assays for the measurement of ERK phosphorylation use the antibody-based detection methods, such as western blot and ELISA. These assays require multiple reagent additions with cell wash steps and are not suitable for high throughout screening.
The current cell-based ERK phosphorylation assay was performed using AlphaScreen platform. AlphaScreen is a two bead-based proximity-dependent chemical energy transfer luminescent assay platform. The assay reagents (ERK SureFire(TM) kit) were supplied from TGR BioSciences (Australia). In the presence of specific antibodies, phosphorylated ERK will bring "donor" and "acceptor" beads to a proximity range (<200 nm), and subsequently lead a chemical luminescent reaction upon exciting donor beads with 680 nm laser. To exclude the assay-related false positives, we used a biotinylated rabbit IgG to perform counter-screen. The biotinylated antibody mimics the phosphorylated ERK1/2 for bringing streptavidin coated beads and protein-A coated beads to a proximity range for the AlphaScreen detection.
NCGC Assay Protocol Summary:
HEK293 cells stably expressing type-1 vasopressin receptor (V1b) were maintained in DMEM medium (Invitrogen, Carlsbad, CA) at 37C under a humidified atmosphere containing 5% CO2 and 95% air. The medium contained 10% FBS, 2 mM L-glutamine, non-essential amino acid, pyruvate and 50 U/ml penicillin and 50 ug/ml streptomycin (Invitrogen). The aliquots of frozen cells were stored at -135C and used for the compound screening. All compounds were screened as titrations from 0.6 nM to 46 uM final concentration. Vasopressin was used to stimulate the ERK phosphorylation pathway. The ERK phosphorylation in cells was determined using an AlphaScreen assay kit provided by PerkinElmer. Data were normalized to the controls for basal activity (DMSO only) and 100% activation (25 nM vasopressin). AC50 values were determined from concentration-response data modeled with the standard Hill equation.
(1) Seed 4 ul/well of resuspended frozen HEK293 cells containing 2000 cells in white 1536-well plates for overnight with 1% FBS at 37C under a humidified atmosphere containing 5% CO2 and 95% air.
(2) Add 23 nL compounds in DMSO solution. The final titration was 0.6 nM to 46 uM.
(3) Incubate at 37C for 30 min.
(4) Dispense 0.5uL vasopressin (25 nM in final)
(5) Incubate at 37C for 5 min.
(6) Dispense 0.5uL of 1:2 diluted 5x lysis buffer.
(7) Incubate at 37C for 10 min.
(8) Dispense 1.5uL of mixture of activation buffer and reaction buffer with AlphaScreen beads (streptavidin donor beads and protein-A acceptor beads, 10 ng/well for each).
(9) Incubate at room temperature for 5 hr.
(10) Detect the assay plate in an EnVision plate reader (PerkinElmer) using the AlphaScreen detection mode.
[…]
Potency means the concentration at half of the fitted maximal effect.

Compound | Potency | activity, negative = inhibition
C[C@]12CC[C@H](O)CC1=CC[C@@H]1[C@H]2CC[C@]2(C)C(=O)CC[C@H]12 | inactive | 
CSC1=NP(=S)(SC)N(C)c2nc3n(c21)CCC3 (stereo not given) | 15.8 µM (active) | 
C[C@H](CCC(=O)O)[C@H]1CC[C@@H]2[C@H]3CC[C@H]4C[C@H](O)CC[C@@]4(C)[C@@H]3CC[C@@]21C |  | -8.67% [at 11.5 µM]
CC(C)(Cc1c[nH]c2ccc(Cl)cc12)NCCOc1ccccc1OCC1CC1 | 39.8 µM (active) | 
O=[N+]([O-])c1ccc(Cl)c(Cl)c1 | inactive | 
CNC(C)[C@@H](O)c1ccccc1 (stereo not given in full) | inactive | 
COC1CC(OC2CC[C@@]3(C=O)C4CC[C@]5(C)C(C6=CC(=O)OC6)CC[C@@]5(O)C4CC[C@]3(O)C2)OC(C)C1O (stereo not given in full) | inactive | 
CNCC[C@H](Oc1ccc(C(F)(F)F)cc1)c1ccccc1 | inactive | 
Clc1cccc(Cl)c1Cl | inactive | 
BrC1C(Br)C(Br)C(Br)C(Br)C1Br (stereo not given) | inactive | 
CC(C)C(N)C(=O)OCCOCn1cnc2c(=O)[nH]c(N)nc21 (stereo not given) | inactive | 
CN1[C@@H]2CC[C@H]1CC(NC(=O)c1nn(C)c3ccccc13)C2 (stereo not given in full) | inactive | 
C[N+]1(C)C2CC(OC(=O)C(CO)c3ccccc3)CC1[C@@H]1O[C@H]21 (stereo not given in full) | inactive | 
CN1[C@@H]2CC[C@H]1CC(OC(=O)c1cc(Cl)cc(Cl)c1)C2 (stereo not given in full) | inactive | 
N#Cc1c(Cl)c(Cl)c(Cl)c(C#N)c1Cl | 2 µM (active) | 
